Holding throughout (assay): NCI-60 one-dose screen, 48 h (100 = growth as untreated, 0 = no growth, -100 = all killed)
One test has as its system HCT-15 colon. To be noted: 10 µM unless noted.
The subject of a further test is HT29 colon. As to conditions: 10 µM unless noted.
The test system of the next test is SNB-75 CNS. To be noted: 10 µM unless noted.
The subject of another test is SNB-19 CNS. As to conditions: 10 µM unless noted.
The test system of the next test is U251 CNS. As to conditions: 10 µM unless noted.
The subject of the next test is PC-3 prostate. As to conditions: 10 µM unless noted.
For the next test, the system named is SK-MEL-5 melanoma. As to conditions: 10 µM unless noted.
The subject of the next test is UACC-62 melanoma. To be noted: 10 µM unless noted.
The next test has as its system LOX IMVI melanoma. To be noted: 10 µM unless noted.
A further test deals with SK-MEL-28 melanoma. As to conditions: 10 µM unless noted.
A further test has as its system SK-MEL-2 melanoma. To be noted: 10 µM unless noted.
In the next test the test system is SN12C renal. To be noted: 10 µM unless noted.
In another test the test system is UO-31 renal. To be noted: 10 µM unless noted.
Another test deals with TK-10 renal. To be noted: 10 µM unless noted.
The subject of a further test is ACHN renal. As to conditions: 10 µM unless noted.
Another test concerns CAKI-1 renal. As to conditions: 10 µM unless noted.
The subject of a further test is A498 renal. As to conditions: 10 µM unless noted.
For a further test, the system named is MOLT-4 leukemia. As to conditions: 10 µM unless noted.
In the next test the test system is EKVX NSCLC. As to conditions: 10 µM.
In another test the test system is CCRF-CEM leukemia. As to conditions: 10 µM.

This is part of a sample that, as a whole, favours compounds with a hit. Of some 83,000 tested, about 20% had one in any assay.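 Cells were grown in 96-well plates and exposed to the test compound at a single concentration for 48 hours; results are reported as percent growth, with values below 10 considered active.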 Unmarked numbers belong to inactive results. Active and inactive are the calls of the source.

With `CNc1nc2ncn(C)c2c(=O)[nH]1`, the growth with HCT-15 colon is 74%; with HT29 colon, 98%; with SNB-75 CNS, 81.3%; in the test on SNB-19 CNS it was 113%; in the test with U251 CNS, 97.3%; with PC-3 prostate, 100%. In addition, the growth was 101% in the test with SK-MEL-5 melanoma; 78.3% in the test on UACC-62 melanoma; 71.6% in the test on LOX IMVI melanoma; 103% in the test with SK-MEL-28 melanoma; 94.3% with SK-MEL-2 melanoma; 92% with SN12C renal. Also, the growth with UO-31 renal was 83.3%; in the test with TK-10 renal, 84.1%; in the test with ACHN renal it was 71.5%; with CAKI-1 renal, 84.1%; with A498 renal, 96.4%; in the test with MOLT-4 leukemia it was 94.8%.
With `CN1C(=O)C(=Cc2coc3ccc(Br)cc3c2=O)C(=O)N(C)C1=O`, the growth with HCT-15 colon is 105%; in the test on HT29 colon it was 108%; with SNB-75 CNS, 105%; with SNB-19 CNS, 105%; with U251 CNS, 104%; in the test on PC-3 prostate it was 89.3%. The growth in the test on SK-MEL-5 melanoma was 93.8%; with UACC-62 melanoma, 83.4%; in the test on LOX IMVI melanoma, 101%; with SK-MEL-28 melanoma it was 103%; in the test on SK-MEL-2 melanoma, 111%; in the test on EKVX NSCLC it was 109%. The growth is 77.3% in the test with UO-31 renal; 108% in the test with TK-10 renal; 96.8% with ACHN renal; 101% in the test on CAKI-1 renal; 116% with CCRF-CEM leukemia; 126% in the test with MOLT-4 leukemia.
Consider `COc1cc(CNC(=O)CCCC/C=C/C(C)C)ccc1OCc1nnc(Nc2ccccc2F)o1`, for which the growth with HCT-15 colon was 90.1%; in the test with HT29 colon, 89.9%; in the test with SNB-75 CNS, 57.8%; in the test on SNB-19 CNS, 58.6%; with U251 CNS, 84%; in the test on PC-3 prostate it was 72.5%. The growth with SK-MEL-5 melanoma is 86.6%; with UACC-62 melanoma it was 65.5%; in the test with LOX IMVI melanoma, 83.4%; in the test with SK-MEL-28 melanoma, 85.2%; with SK-MEL-2 melanoma, 111%; with EKVX NSCLC, 77.1%. Also, the growth in the test on UO-31 renal is 52.8%; in the test with TK-10 renal it was 97.7%; in the test with ACHN renal, 56.1%; in the test on CCRF-CEM leukemia, 83%; with MOLT-4 leukemia it was 82%.
For `Cn1c2ccccc2c2ccccc21`, the growth in the test on HCT-15 colon is 107%; in the test on HT29 colon it was 104%; in the test with SNB-75 CNS, 85.5%; with SNB-19 CNS it was 98.3%; in the test on U251 CNS it was 96.5%; with PC-3 prostate it was 105%. Besides, the growth was 105% in the test on SK-MEL-5 melanoma; 101% with UACC-62 melanoma; 95.8% with LOX IMVI melanoma; 102% with SK-MEL-28 melanoma; 99.4% in the test on SK-MEL-2 melanoma; 107% with SN12C renal. In addition, the growth with UO-31 renal is 75%; in the test on TK-10 renal, 97.5%; in the test on ACHN renal, 105%; in the test with CAKI-1 renal, 101%; in the test with A498 renal, 115%; with CCRF-CEM leukemia, 92.5%. Also, the growth in the test on MOLT-4 leukemia was 89.7%.
In the case of `O=C(CCl)NC1c2ccccc2Oc2ccccc21`, the growth is 50.8% in the test with HCT-15 colon; 80.5% in the test with HT29 colon; 74.5% in the test with SNB-75 CNS; 94.3% with SNB-19 CNS; 47.7% in the test on U251 CNS; 80.7% in the test on PC-3 prostate. Also, the growth is 73.8% in the test on SK-MEL-5 melanoma; 68.1% in the test on UACC-62 melanoma; -1.57% (active) in the test with LOX IMVI melanoma; 92% with SK-MEL-28 melanoma; 63% in the test with SK-MEL-2 melanoma; 81.1% in the test on SN12C renal. Besides, the growth in the test on UO-31 renal is 92.1%; in the test with TK-10 renal it was 84.4%; in the test with ACHN renal it was 72.4%; in the test on CAKI-1 renal it was 64.6%; with A498 renal it was 97.3%.
On to `Cc1ccc([C@@H]2C[C@H](O)Cc3ccccc3N2)s1`, for which the growth in the test on HCT-15 colon is 94.1%; with HT29 colon it was 117%; in the test with SNB-75 CNS, 98.4%; in the test with SNB-19 CNS, 120%; in the test on U251 CNS it was 99.6%; in the test with PC-3 prostate it was 92%. For the same compound, the growth in the test with SK-MEL-5 melanoma is 105%; with UACC-62 melanoma, 117%; in the test with LOX IMVI melanoma it was 101%; with SK-MEL-28 melanoma, 116%; with SK-MEL-2 melanoma, 141%; in the test with EKVX NSCLC, 97.6%. Also, the growth in the test on UO-31 renal was 94.5%; in the test on TK-10 renal, 119%; with ACHN renal, 104%; with CAKI-1 renal, 94.8%; in the test with A498 renal, 91.2%; with CCRF-CEM leukemia, 105%. Moreover, the growth in the test with MOLT-4 leukemia is 95.7%.
Regarding `O=CN/N=C/c1ccc(Cl)c([N+](=O)[O-])c1`, the growth is 47.3% in the test on HCT-15 colon; 6.89% (active) in the test with HT29 colon; 62.2% in the test with SNB-75 CNS; 32.5% with SNB-19 CNS; 11.9% in the test with U251 CNS; 1.87% (active) with PC-3 prostate. The growth in the test on SK-MEL-5 melanoma is 14.2%; in the test with UACC-62 melanoma, 18%; in the test with LOX IMVI melanoma it was 17%; in the test with SK-MEL-28 melanoma, 43%; with SK-MEL-2 melanoma it was 41.1%; with SN12C renal, 21.2%. Besides, the growth is 80.1% in the test with UO-31 renal; 8.5% (active) with TK-10 renal; 44.2% in the test with ACHN renal; 41.1% in the test with CAKI-1 renal; 56% with A498 renal; 15.3% with CCRF-CEM leukemia. Moreover, in the test on MOLT-4 leukemia, the growth is 20.6%.
For the compound `Oc1ccc([S+](c2ccc(O)cc2)c2ccc(O)cc2)cc1`, the growth is 97.4% in the test on HCT-15 colon; 108% in the test with HT29 colon; 92.5% with SNB-75 CNS; 99.7% with SNB-19 CNS; 103% with U251 CNS; 97.9% in the test on PC-3 prostate. The growth was 100% with SK-MEL-5 melanoma; 101% with UACC-62 melanoma; 107% in the test on LOX IMVI melanoma; 105% with SK-MEL-28 melanoma; 117% in the test on SK-MEL-2 melanoma; 95.2% in the test on SN12C renal. The growth in the test with UO-31 renal was 87.5%; in the test on TK-10 renal it was 115%; in the test with ACHN renal, 106%; with CAKI-1 renal, 102%; in the test on A498 renal, 71.3%; with CCRF-CEM leukemia it was 100%. The growth with MOLT-4 leukemia is 89.2%.
Consider `CCCCCCNC(=O)Oc1ccc(/C(=C(/C)Cc2ccc(OC)cc2)c2ccc(OCCN3CCCCC3)cc2)cc1`, for which the growth with HCT-15 colon was 31.6%; in the test on HT29 colon it was 19.5%; in the test with SNB-75 CNS it was 66.7%; in the test on SNB-19 CNS, 86.3%; with U251 CNS, 63.1%; in the test on PC-3 prostate, 76.4%. For the same compound, the growth in the test on SK-MEL-5 melanoma was 80.4%; with UACC-62 melanoma, 88.4%; in the test on LOX IMVI melanoma, 82.9%; in the test with SK-MEL-28 melanoma it was 96.8%; in the test with SK-MEL-2 melanoma it was 101%; in the test on EKVX NSCLC, 81.9%. Also, the growth with UO-31 renal was 58.5%; with TK-10 renal, 89.8%; in the test on ACHN renal, 99.5%; in the test with CCRF-CEM leukemia, 72%; with MOLT-4 leukemia it was 69.3%.

These data come from PubChem BioAssay (NCI).
